This is a sample that favours compounds with a hit; in the whole collection about 7.2% have one here.
MARV entry inh – qHTS for inhibitors of binding or entry into cells for Marburg Virus; 300,000 compounds, 1.8% hits; Potency, µM (doses to about 37.8 µM), without a hit: at the top dose activity change, negative = inhibition, usual class: inhibitors; Marburg virus pseudotyped entry inhibition, cell reporter; calls by dose curve; tested in HEK293 cells
Lassa entry inh – qHTS for Inhibitors of binding or entry into cells for Lassa Virus; Potency, µM (titrated, usually from 37.9 µM), for inactives: top-dose activity change, negative = inhibition, most hits filed as inhibitors; Lassa virus pseudotype entry inhibition, cell reporter; 300,000 compounds, 1.2% hits; calls by dose curve; tested in HEK293 cells; note: nearly all actives have a fitted effect of over 50% in size
RE007 growth inh – qHTS Assay for Inhibitors of the HIV-1 protein Vpr; S. pombe RE007 Vpr strain, BacTiter-Glo ATP luminescence, 24 h; AID 651644, 2012; Potency, µM (doses to about 92.2 µM), without a hit: top-dose activity change, negative = less growth, hits mostly inhibitors; 360,000 compounds, 0.21% hits; active = well fitted falling curve with a large enough effect; inconclusive = small, poorly fitted or top-dose-only effect; inactive = no such curve, though single readings can be large or run the other way; note: nearly all actives have a fitted effect of over 50% in size
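Fission yeast RE007 carrying one integrated HIV-1 vpr copy, seeded at OD 0.01 in PMG+AL medium with 23 nL pinned compound. Grown 24 h at 30 degrees; viability read by BacTiter-Glo luminescence after 5 min.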
HCV inhibitor – qHTS Assay for Inhibitors of Hepatitis C Virus (HCV); Huh7.5.1 HCVcc-Cre infection, luciferase reporter, 44 h; Potency, µM (highest dose often 41.8 µM), inactives show at the highest dose activity change, negative = inhibition, usual class: inhibitors; 340,000 compounds, 3.4% hits
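Cells (1,000/well) were plated 4 h before compound, then infected with HCVcc-Cre virus (~0.5 moi). After 44 h further culture, infection was read as luciferase luminescence following a 15 min substrate incubation at room temperature.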
Sm TGR inh – qHTS Assay for the Inhibitors of Schistosoma Mansoni Peroxiredoxins; Potency, µM (top dose mostly 114 µM), inactives show at the top dose activity change, negative = inhibition, usual class: inhibitors; 360,000 compounds, 3% hits; Schistosoma mansoni thioredoxin glutathione reductase (TGR), Q962Y6; purified TGR, DTNB reduction, TNB absorbance 405 nm; note: nearly all actives have a fitted effect of over 60% in size
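First, TGR (20 nM dispensed) and NADPH were mixed with compound. Second, a 15 min room-temperature incubation followed. Third, further NADPH and then DTNB were added to start the reaction. Finally, TNB absorbance was monitored kinetically.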
FMDV antiviral – High Throughput Screening for Foot and Mouth Disease Virus Antivirals; FMDV antiviral cell-based qHTS; Potency, µM (titrated, usually from 57.9 µM), without a hit: at the highest dose activity change, negative = inhibition, most hits filed as inhibitors; 410,000 compounds, 1.2% hits; AID 1159524, 2015; calls by dose curve; tested in HEK293T cells; note: read-out not given here; nearly all actives have a fitted effect of over 45% in size
Active calls of the source: *; ? = inconclusive; nt = no result given; [ ] = dose if it differs, or a comment. Unless noted, calls come from the whole dose curve; as a rule, active = well fitted curve in the direction sought with a large enough effect; inconclusive = small, poorly fitted or top-dose-only effect, or another doubt; inactive = no such curve, though single readings can be large; an effect the other way counts as inactive or inconclusive. % is set by controls: 0 for no effect and ±100 for the full control effect; potency is the fitted concentration of half-maximal effect.

SMILES | MARV entry inh | Lassa entry inh | RE007 growth inh | HCV inhibitor | Sm TGR inh | FMDV antiviral
COc1ccc(C2C(C#N)=C(N)N(c3sc4c(c3C#N)CCCC4)C3=C2C(=O)CC(C)(C)C3)cc1 (configuration not stated) | ? | ? | 20% | 7.9µM* | -3% | -13%
O=C(Nc1ccc(-c2nc3ccccc3o2)cc1)c1ccc(N2C(=O)C3C4C=CC(C4)C3C2=O)cc1 (configuration not stated) | -38% | 15µM* | -4% | 4µM* | -3% | nt
COc1ccc(N2C(=O)CC(Sc3nnc(-c4ccccc4)o3)C2=O)cc1 (configuration not stated) | -30% | -1% | -14%[3.69 µM] | ? | 3.5µM* | ?
Cc1cccc(Cn2cnc3c(cnn3-c3ccc(Cl)cc3)c2=O)c1 | -21%[46.1 µM] | ? | nt | nt | 0% | -24%
CCC(Cn1nnc2ccccc2c1=O)NC(=O)Nc1cc(OC)cc(OC)c1 (configuration not stated) | ? | ? | nt | nt | -5% | -20%
O=C(CCS(=O)(=O)c1ccccc1)N(CCCN1CCOCC1)c1nc2ccccc2s1 | ? | ? | -25% | ? | 2.5µM* | -10%
CN1CCN(c2nc(-c3ccc(Br)cc3)nnc2-c2ccccc2)CC1 | -8% | 13% | -21% | ? | 9% | -15%
COC(CN(C)C(C(=O)NC1CCCCC1)c1ccccc1)OC (configuration not stated) | 0%[46.1 µM] | 7% | 31% | 11% | ? | 11%
CCCCCCCCCC(=O)NC(CN1CCOCC1)[C@H](O)c1ccccc1 (some centres not stated) | 16µM* | ? | nt | nt | nt | nt
Cc1cc(C)c([N+](=O)[O-])cc1-c1ccc(/C=N/c2c(-c3ccco3)nc3ccccn23)o1 | 27% | 1% | -30% | -19% | 40µM* | -8%
COc1ccc(-n2nc3c(c2NC(=O)c2ccc(Br)o2)CS(=O)(=O)C3)cc1 | nt | nt | 12% | 12% | 35µM* | -16%
COc1ccc(-c2noc(N3CCN(c4cccc(C)c4C)CC3)n2)cc1OC | nt | 1%[46.1 µM] | nt | nt | 0% | ?
O=C(/C=C/c1ccc(Br)o1)OCc1ccccc1 | 1% | -28% | -12% | 13% | 22µM* | 34%
C(=N\Nc1nc(-c2ccccc2)cs1)/c1cccnc1 | ? | ? | 5% | ? | -1% | -23%
CCC1CN(CCNC(=O)C2CCCCN2C)Cc2cc(OC)ccc2O1 (configuration not stated) | nt | nt | nt | nt | nt | -4%
COc1cc2c(cc1NC(=O)c1ccc(C(C)(C)C)cc1)CCCC2 | 4.5µM* | 1.4µM* | ? | ? | 17% | -10%
Cc1cc2c([nH]c3ccccc32)c(C)n1 | ? | -18%[46.1 µM] | 17% | ? | -14% | 0%
CCOC(=O)c1nnc(-c2ccc(C)cc2)nc1Sc1cccc(Cl)c1 | ? | -6% | -22% | 2% | 16% | -28%
NS(=O)(=O)c1ccc(NC(=O)COc2ccc(C(=O)c3ccc(F)cc3)cc2)cc1 | nt | nt | 8% | 14µM* | 1% | ?
Cc1ccc(C)c(N2CCN(C(=O)c3cnn(C(C)(C)C)c3C3CCN(C(=O)OC(C)(C)C)CC3)CC2)c1 | nt | ? | nt | nt | -2% | ?
CCN1CCC(N[C@H]2C[C@@H](C(=O)NC)N(Cc3cccc4ccccc34)C2)CC1 | nt | nt | nt | nt | nt | 6%
CSC1(SC2=NCCN2)SC2(NCCN2)S1 | 10µM* | 10% | -13% | ? | nt | -10%
COc1ccc(CCC(=O)Nc2ccc(OC)c(S(=O)(=O)N3CCCCC3)c2)cc1OC | nt | nt | 2% | 10µM* | 1% | ?
O=C(Cc1nc2ccccc2[nH]1)c1ccc(Cl)cc1 | 3%[46.1 µM] | nt | ? | ? | -7% | 47%
CC(=O)Oc1ccc(C(=O)Nc2cccc(-c3nnc(-c4ccco4)o3)c2)cc1 | 11µM* | ? | 2% | ? | 3% | -9%
SMILES | MARV entry inh | Lassa entry inh | RE007 growth inh | HCV inhibitor | Sm TGR inh | FMDV antiviral
COc1ccc(C#Cc2ccc3c(=O)c4ccccc4n(C)c3c2)cc1 | nt | nt | 5% | 2% | -27% | -7%
COc1ccccc1-c1nc(S(=O)(=O)c2ccccc2)c(N2CCCCC2)o1 | 11% | -5% | 1% | -10% | 0.79µM* | 9%
OCCN1CCN(CC/C=C2/c3ccccc3CSc3ccccc32)CC1 | nt | nt | -17% | ? | nt | -16%
COC(=O)C1=C(C)N(Cc2ccccc2)C(=O)N[C@H]1c1cccc(C(F)(F)F)c1 | 17%[14.2 µM] | nt | -3% | 0.4µM* | -1% | 0%
CCCCCCC#C[C@@H]1C=C[C@H](OC(=O)OCC)[C@@H](COC(=O)OCC)O1 | -12%[14.2 µM] | nt | nt | nt | nt | nt
O=C(COC(=O)CNC(=O)c1ccco1)Nc1ncc(Cl)cc1Cl | nt | nt | 20% | 5% | 40µM* | -2%
Cc1ccc(-n2[nH]c(C)c(/C=N/Nc3ccc([N+](=O)[O-])cc3[N+](=O)[O-])c2=O)cc1C | 3% | ? | ? | -13% | -13% | 10µM*
C#CCOCCOCCOCCNc1nc(N2CCN(C(=O)[C@H](CCCCN)n3cc(C(N)[C@H](C)CC)nn3)CC2)nc(N2CCN(C(=O)[C@H](CCC(=O)O)n3cc(C(N)[C@H](C)CC)nn3)CC2)n1 (some centres not stated) | nt | nt | 0% | 12% | 16µM* | 4%
COCOc1ccc(Br)cc1C(=O)[C@H]1O[C@H]1c1cccc(OC)c1 | -17%[14.2 µM] | nt | nt | nt | nt | nt
CCOc1cc(C2C(C#N)=C(N)SC(N)=C2C#N)ccc1OCCN1CCOCC1 | -22% | 23% | -5% | -10% | 22µM* | nt
C#Cc1ccc([C@H]2C=C(C(=O)NCc3ccccc3)O[C@@H](OCC)[C@@H]2CCCO)cc1 | nt | nt | 13% | ? | 0% | -4%
CC1(C(=O)Nc2cccc(Oc3ccccc3)c2)CCN1Cc1cc2ccccc2o1 (configuration not stated) | nt | nt | 7%[18.4 µM] | nt | nt | -12%
CSc1nc(O)c(C(c2ccc(F)cc2)c2c(O)nc(SC)[nH]c2=O)c(=O)[nH]1 | -1%[46.1 µM] | 19%[46.1 µM] | 10% | 13% | nt | -7%
COc1cc(CN2CCC3(CCC(CNC(=O)c4ccco4)O3)CC2)ccc1O (configuration not stated) | nt | nt | nt | nt | nt | -11%
CC(=O)n1c(=O)c2ccccc2c(=O)n1-c1ccccc1 | -3% | -8% | 3% | 20% | 32µM* | -9%
CCN(CC)c1sc(S(=O)(=O)c2ccccc2)nc1S(=O)(=O)c1ccc(C)cc1 | ? | ? | nt | nt | -1% | 36%
O=S(=O)(NCCC(c1ccc(F)cc1)c1ccco1)c1ccccc1 (configuration not stated) | -9% | -18% | -3% | ? | ? | 4.5µM*
CCc1ccc(NC(=O)CN2C(=O)C3CCCN3c3ccc(S(=O)(=O)N(CC)CC)cc32)cc1 (configuration not stated) | nt | -5%[46.1 µM] | nt | nt | -35% | 9%
Cc1ccc(NS(=O)(=O)c2ccc3[nH]c4c(c3c2)CCCCC4)cc1 | nt | -2%[46.1 µM] | nt | nt | 11% | 44%
